Screening results: PubChem BioAssay, National Center for Advancing Translational Sciences (NCATS)
Vif-A3G inh = blocks the Vif interaction with human APOBEC3G | Q9HC16 | HeLa A3G-eYFP + Vif (tagged APOBEC3G with the HIV-1 protein that degrades it), YFP fluorescence, overnight | Potency, µM (doses to about 46.1 µM), for the others: top-dose activity, negative = active, hits mostly inhibitors | actives 0.076% (n = 410,000) | AID 602310; further: on the % scale 0 is the no-effect control and ±100 the full control effect; nearly all actives have a fitted effect of over 60% in size
Target sequence (Q9HC16 whole entry, looked up): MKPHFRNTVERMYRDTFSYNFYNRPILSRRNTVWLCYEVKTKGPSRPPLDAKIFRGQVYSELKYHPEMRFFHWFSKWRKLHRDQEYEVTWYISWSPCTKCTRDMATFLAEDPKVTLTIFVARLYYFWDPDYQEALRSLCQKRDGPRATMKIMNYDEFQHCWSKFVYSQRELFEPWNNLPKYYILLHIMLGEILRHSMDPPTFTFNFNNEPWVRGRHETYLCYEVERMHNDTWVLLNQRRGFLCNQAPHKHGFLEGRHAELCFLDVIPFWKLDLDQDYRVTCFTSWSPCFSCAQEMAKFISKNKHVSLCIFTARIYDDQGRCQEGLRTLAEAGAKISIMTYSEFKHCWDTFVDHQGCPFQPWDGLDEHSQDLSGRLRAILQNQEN
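Read-out is eYFP fluorescence (Ex 488/Em 500-530) from Vif-expressing HeLa A3G-eYFP cells; more signal means A3G escaped Vif-mediated degradation. Cells plated overnight, compound pinned in, incubated overnight at 37 deg C.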
Vif-A3F inh = Vif-A3F binding inhibition; HeLa A3F-eYFP + Vif (tagged APOBEC3F with the HIV-1 protein that degrades it), YFP fluorescence increase; Potency, µM (highest dose often 46.1 µM), without a hit: at the top dose activity, negative = active; actives 0.2% (n = 390,000); AID 602313; further: % of control where 0% means no effect; nearly all actives have a fitted effect of over 65% in size
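HeLa cells stably expressing Vif plus C-terminally eYFP-tagged A3F were seeded, incubated overnight at 37 deg C, dosed with compound, incubated overnight again at 37 deg C. Yellow fluorescence (Ex 488/Em 500-530) reported blocked Vif-mediated A3F-eYFP degradation.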
VDR inhibitor = vitamin D3 receptor (human) inhibition | VDR-SRC2-3 peptide fluorescence polarization, 2 h | actives 0.93% (n = 400,000) | AID 504847 | Potency, µM, for the others: max response, negative = inhibition, most hits filed as inhibitors | P11473; further: on the % scale 0 is the no-effect control and ±100 the full control effect
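Measured by FP: displacement of SRC2-3 coactivator peptide from VDR by library compounds, following a two-hour ambient incubation.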
rTrxR1 inhibitor = inhibitors of rat thioredoxin reductase 1; recombinant rTrxR1, NADPH fluorescence consumption, selenite substrate; AID 588453; actives 1% (n = 390,000); O89049; Potency, µM (highest dose often 114 µM), for the others: at the top dose activity change, negative = inhibition, usual class: inhibitors; further: on the % scale 0 is the no-effect control and ±100 the full control effect; nearly all actives have a fitted effect of over 65% in size
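Rat TrxR1 (90 nM in the dispensed reagent) was pre-reduced with 400 uM NADPH for 5 min at room temperature, then incubated with compound for 15 min. After 400 uM selenite was added, NADPH fluorescence (Ex 340/Em 450 nm) was followed for 8 min.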
TrxR1 substrate = rat thioredoxin reductase 1 substrate activity. Potency, µM (series often up to 114 µM), for inactives: at the top dose activity change, negative = substrate turnover. actives 0.01% (n = 390,000). AID 588456. O89049. purified TrxR1 substrate turnover, NADPH consumption readout; further: on the % scale 0 is the no-effect control and ±100 the full control effect; nearly all actives have a fitted effect of over 50% in size
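Rat TrxR1, dispensed at 90 nM, was prereduced with 400 uM NADPH (final) for 5 min at ~22 deg C, then incubated with compound 15 min before 400 uM selenite. A first-read NADPH fluorescence drop versus no-compound background flagged substrates.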
* = called active by the depositor; [ ] = remark or other dose. Hits are enriched below; roughly 1.8% of the tested compounds scored in any of these assays. The call rests on the fitted dose curve; in most records, active means well fitted curve in the direction sought with a large enough effect; inconclusive means small, poorly fitted or top-dose-only effect, or another doubt; inactive means no such curve, though single readings can be large; an effect the other way counts as inactive or inconclusive. Potency means the concentration at half of the fitted maximal effect.

Screening Cc1cc(C)nc(Nc2nc(C(N)Cc3ccccc3)cs2)n1 (centres undefined) returned Vif-A3G inh 4.47µM*.
`Cc1cc(C)n(CCO)c(=O)n1` gave Vif-A3G inh 5.4%, Vif-A3F inh -2.9%, VDR inhibitor 15.7%, rTrxR1 inhibitor -11.5% and TrxR1 substrate -10.2%.
For O=S(=O)(Nc1nnc(C(F)(F)F)s1)c1ccc(Cl)cc1 the results were Vif-A3G inh 2.2%, Vif-A3F inh -10.3%, VDR inhibitor -29.9%, rTrxR1 inhibitor -18.6% and TrxR1 substrate -10.8%.
For COc1cccc(NS(=O)(=O)c2ccc3[nH]cc(C(=O)N(C)C4CCCCC4)c(=O)c3c2)c1 the results were Vif-A3G inh 0.1%, Vif-A3F inh -6.2%, VDR inhibitor 11.3%, rTrxR1 inhibitor 13.8%[57.1 µM] and TrxR1 substrate 0.1%[57.1 µM].
`CN(C)c1ccc(/C=C(\C#N)c2nc3ccccc3c(=O)[nH]2)cc1` gave Vif-A3G inh inconclusive, Vif-A3F inh 5.01µM*, VDR inhibitor inconclusive, rTrxR1 inhibitor 19.6% and TrxR1 substrate 3.5%.
`O=Cc1c(Cl)nc2ccccn2c1=O` gave Vif-A3G inh inconclusive, Vif-A3F inh inconclusive, VDR inhibitor -4.2%, rTrxR1 inhibitor 17.8µM* and TrxR1 substrate 21.3%.
Screening CCC(=O)Oc1ccc(C/C(=N\O)c2ccc(O)cc2O)o1 returned Vif-A3G inh -3.2%, Vif-A3F inh -0.6%, VDR inhibitor 9.1%, rTrxR1 inhibitor 10µM* and TrxR1 substrate 9.6%.
Screening COC(=O)C1=C(C)N(Cc2ccc(OC)cc2)C(=O)/C1=C\c1ccco1 returned Vif-A3G inh -5.2%, Vif-A3F inh -21.3%, VDR inhibitor -11.4%, rTrxR1 inhibitor 35.5µM* and TrxR1 substrate -7.6%.
`OC(C[n+]1ccccc1Cl)c1ccccc1` (centres undefined) gave Vif-A3G inh -3.5%, rTrxR1 inhibitor 3.5%[0.0914 µM] and TrxR1 substrate 3.5%[0.0914 µM].
For COc1ccc(C(=O)OCC(=O)NC(=O)NC2CCCC2)cc1[N+](=O)[O-] the results were Vif-A3G inh -6.5%, Vif-A3F inh -18.9%, VDR inhibitor -7.7%, rTrxR1 inhibitor 8.6% and TrxR1 substrate -4.8%[57.1 µM].
COc1ccc(C2CC(=O)N3CN(Cc4ccco4)CSC3=C2C#N)cc1 (centres undefined) was read as Vif-A3G inh -0.7%, Vif-A3F inh 1.7%, VDR inhibitor 28.2µM*, rTrxR1 inhibitor inconclusive and TrxR1 substrate -5.3%.
For CC(C)C[C@H](N)C(=O)N[C@H](C(=O)N[C@@H](CCCN=C(N)N)C(=O)N[C@H](CS)C(=O)NCC(=O)N[C@@H](CCCCN)C(=O)N[C@@H](Cc1cnc[nH]1)C(=O)N[C@@H](CO)C(=O)N[C@@H](CCCN=C(N)N)C(=O)O)C(C)C the results were VDR inhibitor -5.5%.
CC(C)CN=c1cc(-c2ccccc2)oc2ccc(Cl)cc12 was read as Vif-A3G inh -0.9%, Vif-A3F inh -6.0%, VDR inhibitor 12.5%, rTrxR1 inhibitor -7.1% and TrxR1 substrate -8.8%.
COc1ccc(Oc2ncc3nc(-c4cccc(C#N)c4)c(=O)n(CCC#N)c3n2)cc1 was read as VDR inhibitor -7.8%.
Screening CS(=O)(=O)c1oc(-c2ccc(F)cc2)nc1S(=O)(=O)c1ccc(Cl)cc1 returned Vif-A3G inh -34.0%, Vif-A3F inh 0.4%, VDR inhibitor inconclusive, rTrxR1 inhibitor 0.501µM* and TrxR1 substrate 10.8%.
Screening Cc1cccc(N2CCN(c3ccc4cc(S(=O)(=O)N5CCC(C)CC5)ccc4n3)CC2)c1C returned Vif-A3G inh -2.5%, Vif-A3F inh 0.6%, VDR inhibitor 12.4%, rTrxR1 inhibitor 10.7%[57.1 µM] and TrxR1 substrate 1.8%[57.1 µM].
Screening CCOC(=O)Cc1csc(NC(=O)c2sc3nc4c(C)cc(C)cc4cc3c2N)n1 returned Vif-A3G inh inconclusive, Vif-A3F inh 25.1µM*, VDR inhibitor 16.5%, rTrxR1 inhibitor 12.3% and TrxR1 substrate 6.8%[57.1 µM].
`CCOc1ccc(-n2nc(CO)c(C(=O)NCc3ccccn3)n2)cc1` gave Vif-A3G inh -22.8%, Vif-A3F inh -9.2%, VDR inhibitor -2.9%, rTrxR1 inhibitor 33.7% and TrxR1 substrate 177.2%.
`CN(C)c1ccc(/C=C/c2ccncc2)cc1` gave Vif-A3G inh inconclusive, Vif-A3F inh 28.2µM*, VDR inhibitor -14.1%, rTrxR1 inhibitor 19.0% and TrxR1 substrate 2.9%.
